Results as given in PubChem BioAssay (EPA / NIEHS).
Some compounds were tested as several samples or in several runs, with calls that do not always agree. Activity calls are given as the source filed them. How the source made its calls: active means hit-call score of the fitted dose curve at least 0.9, where 1 is the maximum; inactive means score below 0.9.

The molecules below were run on Interferon-gamma inducible Protein 10 (IP10), CXCL10 (gene 3627) (assay: BSK_hDFCGF_IP10: BioMAP Diversity Plus: hDFCGF Assay for Interferon-gamma inducible Protein 10 (IP10) Biomarker Activity (AID 2283053)). Settings: primary human foreskin fibroblasts; actives raise or lower the signal.
Procedure: BSK_hDFCGF is a cell-based, multiplexed-readout assay that uses foreskin fibroblast, a human skin primary cell, with measurements taken at 24 hours after chemical dosing in a 96-well plate.BSK_hDFCGF_IP10 is an assay component measured in the BSK_hDFCGF assay. It measures IP-10 antibody related to regulation of gene expression using ELISA technology.Data from the assay component BSK_hDFCGF_IP10 was analyzed into 1 assay endpoint. This assay endpoint, BSK_hDFCGF_IP10, was analyzed with bidirectional fitting relative to DMSO as the negative control and baseline of activity. Using a type of binding reporter, gain or loss-of-signal activity can be used to understand changes in the signaling as they relate to the gene CXCL10. Furthermore, this assay endpoint can be referred to as a primary readout, because this assay has produced multiple assay endpoints where this one serves a signaling function. To generalize the intended target to other relatable targets, this assay endpoint is annotated to the cytokine intended target family, where the subfamily is chemotactic factor.
The levels of cell surface (or secreted, indicated by the prefix "s") biomarker endpoints were measured by ELISA. Overt cytotoxicity to cells in confluent adherent cultures (all systems other than the BT system) was assessed by measuring total protein levels using sulforhodamine B (SRB) staining in parallel cultures at the time of biomarker measurements, indicated as SRB endpoints. For proliferation assays for adherent cell types, individual cell types are cultured at sub-confluence and relative cell numbers quantified by SRB staining at time points optimized for each system (48 h: 3C and CASM3C systems; 72 h: BT and HDF3CGF systems; 96 h: SAg system). SRB was performed by staining cells with 0.1% SRB after fixation with 10% TCA and reading wells at 560 nm.Viability and proliferation of PBMC (T cells) was quantified by Alamar Blue reduction for the SAg and BT systems. For PBMC viability (referred to as PBMC Cytotoxicity within the assay endpoint names), cells were plated (75,000/well in a 96-well plate) and then chemical samples added for 1 h before addition of activators, SEB and TSST-1 (20 ng/mL final concentration each). Cells were incubated for 90 h. Then, Alamar Blue (20 uL/well) (Invitrogen, Cat DAL1100) was added for 6 h, and the plates were read with a fluorescence microplate reader at 546/580 nm (excitation/emission). For PBMC proliferation, cells were plated and activated as above but incubated for only 16 h prior to addition of Alamar Blue. Plates were read after 6 h.
FC(F)C(F)(F)COCC1CO1 (stereo not given) was tested, and the outcome was “inactive”.
In the case of S=P(N1CC1)(N1CC1)N1CC1, the outcome is reported as “inactive”.
With CCCCCCCCN(C)C the outcome was “inactive”.
With CC(=O)c1ccccc1 the outcome was “inactive”.
For CCn1nc(C)c2c1C(=O)NCC(c1ccc(O)cc1)=N2, the outcome was “inactive”.
In the case of O=C(O)[C@H](O)[C@@H](O)C(=O)O, the outcome is reported as “inactive”.
In the case of OC(CCl)CCl, the outcome is reported as “inactive”.
FC(F)(F)COC(OCC(F)(F)F)OCC(F)(F)F was tested, and the outcome was “inactive”.
NC(=O)NN=Cc1ccc([N+](=O)[O-])o1 was tested, and the outcome was “inactive”.
In the case of OCCNCCO, the outcome is reported as “inactive”.
CCCCCOC(C)=O was tested, and the outcome was “inactive”.
With Cc1nccn1-c1ccc(Sc2cccc(C3(C(N)=O)CCOCC3)c2)cc1 the AC50 was 10.2 µM (active).
CCCCCCCC1CCC(=O)O1 (stereo not given) was tested, and the outcome was “inactive”.
For OCC(CO)(CO)CO, the outcome was “inactive”.
For Cc1cccc(O)c1C, the outcome was “inactive”.
O=C(O)c1cccc(C[C@@H]2COc3ccc(OCc4nc5cc(F)ccc5s4)cc3[C@@H]2O)c1 was tested, and the outcome was “inactive”.
For c1ccc(C(O[C@@H]2CCCN(CCc3ccc4c(c3)OCO4)C2)c2ccccc2)cc1, the AC50 was 26 µM (active).
In the case of CCCC(CCC)C(=O)O, the outcome is reported as “inactive”.
CCOc1ccc2[nH]cc(C(=O)NCc3ccccc3)c(=O)c2n1 was tested, and the outcome was “inactive”.
CCc1cccc(CC)c1N was tested, and the outcome was “inactive”.
With OC[C@H]1O[C@@](CO)(O[C@H]2O[C@H](CO)[C@@H](O)[C@H](O)[C@H]2O)[C@@H](O)[C@@H]1O the outcome was “inactive”.
With C[Si](C)(C)C(F)(F)C(F)(F)C(F)(F)F the outcome was “inactive”.
For OC(O)(C(F)C(O)(O)C(F)(F)F)C(F)(F)F, the AC50 was 19.6 µM (active) and the outcome was “inactive”.
In the case of FC(F)(F)C(F)(F)C(F)(F)C(F)(F)C(F)(F)C(F)(F)I, the outcome is reported as “inactive” and the AC50 is reported as 30 µM (active).
With COS(C)(=O)=O the outcome was “inactive”.
With NC(=O)N(O)[C@@H]1COc2cc(OCc3ccccc3)ccc21 the outcome was “inactive”.
With c1ccc2c(c1)-c1cccc3c1c-2cc1ccccc13 the outcome was “inactive”.
In the case of Cc1nc(-c2ccccn2)ncc1C(=O)Nn1cc(C)c2cc(F)ccc21, the outcome is reported as “inactive”.
For CC[C@H](C)C(=O)O[C@H]1C[C@H](O)C=C2C=C[C@H](C)[C@H](CC[C@@H](O)C[C@@H](O)CC(=O)O)[C@H]21, the outcome was “inactive”.
CCCCCCCCCCCCCCCCOS(=O)(=O)O was tested, and the AC50 was 6.13 µM (active).
In the case of Cn1cc[nH]c1=S, the outcome is reported as “inactive”.
In the case of O=S(=O)(O)c1ccc(N=Nc2c(O)ccc3cc(S(=O)(=O)O)ccc23)cc1, the outcome is reported as “inactive”.
With O=C(O)c1cccc(C(=O)O)c1 the outcome was “inactive”.
With NNC(=O)c1ccncc1 the outcome was “inactive”.
For CCCOc1ccc(S(=O)(=O)N2CCN(CC)CC2)cc1-c1nc2c(CC)n(Cc3ccccn3)nc2c(=O)[nH]1, the outcome was “inactive”.
In the case of CC(C)C(=O)Nc1ccc([N+](=O)[O-])c(C(F)(F)F)c1, the outcome is reported as “inactive”.
For CCCCCCCC/C=C\CCCCCCCC(=O)OC[C@@H](O)[C@H]1OC[C@H](O)[C@H]1O, the outcome was “inactive”.
For C=CCc1cc(S(=O)(=O)c2ccc(O)c(CC=C)c2)ccc1O, the AC50 was 29 µM (active).
